Screening results: PubChem, National Center for Advancing Translational Sciences (NCATS)
Sampled rows, rich in hits. Any-hit rate of the full collection: about 1.1%.
VACV Venus inh – qHTS for Stage-Specific Inhibitors of Vaccinia Orthopoxvirus: Venus Reporter Primary qHTS. Vaccinia virus Venus reporter expression, fluorescence. Potency, µM (series often up to 36.5 µM), for inactives: at the highest dose activity change, negative = inhibition, actives largely listed as inhibitors. 330,000 tested, 0.46% active; calls by dose curve; tested in A549 cells; note: nearly all actives have a fitted effect of over 30% in size
AmpC inh detg – qHTS Inhibitors of AmpC Beta-Lactamase (assay with detergent). 370,000 tested, 0.041% active. AmpC hydrolysis of nitrocefin, absorbance 480 nm, 0.01% Triton. Potency, µM (series often up to 114 µM), for inactives: top-dose activity change, negative = inhibition, actives largely listed as inhibitors. P00811;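 note: 0% = no-compound wells and -100% = no-enzyme wells; nearly all actives have a fitted effect of over 25% in size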
Target sequence (P00811 whole entry, looked up): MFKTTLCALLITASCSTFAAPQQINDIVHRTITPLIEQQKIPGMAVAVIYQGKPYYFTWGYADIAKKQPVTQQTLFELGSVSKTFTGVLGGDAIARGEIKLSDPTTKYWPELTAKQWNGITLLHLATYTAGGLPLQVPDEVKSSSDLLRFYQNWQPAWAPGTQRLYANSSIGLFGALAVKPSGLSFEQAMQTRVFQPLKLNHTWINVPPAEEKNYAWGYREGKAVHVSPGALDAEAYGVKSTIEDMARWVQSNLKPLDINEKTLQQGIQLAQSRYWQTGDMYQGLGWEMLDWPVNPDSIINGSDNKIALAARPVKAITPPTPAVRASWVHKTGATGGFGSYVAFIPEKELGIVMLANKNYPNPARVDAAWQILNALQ
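AmpC (5.3 nM in the dispensed reagent) in 20 mM phosphate pH 7.0 with 0.01% (detergent screen) or 0.0001% Triton X-100 was preincubated with compounds for 15 min at room temperature. Nitrocefin was then added from an 800 uM solution, and hydrolysis was followed at 480 nm.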
AmpC no deterg – qHTS Inhibitors of AmpC Beta-Lactamase (assay without detergent) | AID 485341, 2010 | P00811 | AmpC nitrocefin hydrolysis, absorbance 480 nm, 0.0001% Triton | 330,000 tested, 0.52% active | Potency, µM (titrated, usually from 57.1 µM), for inactives: at the top dose activity change, negative = inhibition, most hits filed as inhibitors;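 note: plate controls were no compound for no effect and no enzyme for full effect; nearly all actives have a fitted effect of over 20% in size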
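AmpC (5.3 nM in the dispensed reagent) in 20 mM phosphate pH 7.0 with 0.01% (detergent screen) or 0.0001% Triton X-100 was preincubated with compounds for 15 min at room temperature. Nitrocefin was then added from an 800 uM solution, and hydrolysis was followed at 480 nm.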
VACV mCherry inh – qHTS for Stage-Specific Inhibitors of Vaccinia Orthopoxvirus: mCherry Reporter Primary qHTS. 310,000 tested, 0.63% active. Potency, µM (titrated, usually from 36.5 µM), inactives show at the highest dose activity change, negative = inhibition, most hits filed as inhibitors. Vaccinia virus mCherry reporter infection, fluorescence; calls by dose curve; tested in A549 cells; note: nearly all actives have a fitted effect of over 35% in size
* marks the source's active call; other numbers are inactive results; i = inactive; ? = inconclusive; / = no result shown; + = active, no number; ! = repeats disagree; [ ] = another dose, or the depositor's remark. Unless noted, calls come from the whole dose curve; as a rule, active = well fitted curve in the direction sought with a large enough effect; inconclusive = small, poorly fitted or top-dose-only effect, or another doubt; inactive = no such curve, though single readings can be large; an effect the other way counts as inactive or inconclusive. Unless noted, % is set by controls: 0 for no effect and ±100 for the full control effect; potency is the fitted concentration of half-maximal effect.

SMILES	VACV Venus inh	AmpC inh detg	AmpC no deterg	VACV mCherry inh
C=CC(=O)Nc1ccc(CN2C(=O)N(c3c(Cl)c(OC)cc(OC)c3Cl)Cc3cnc(NCCCCN(CC)CC)nc32)cc1	3.16µM*	/	146.1%	?
O=C(NCCc1c[nH]c2ccccc12)C(=O)NCC(c1cccnc1)N1CCN(c2ccccc2)CC1 (stereo unspecified)	?	?	83.0%	15.8µM*
O=C(N=Nc1c(O)[nH]c2ccccc12)c1cccs1	-20.0%	2.9%	-25.7%	i
COc1ccc(OCCNc2cc(N3CCOCC3)ccc2[N+](=O)[O-])cc1	?	2.0%	-17.2%	11.2µM*
O=C(NCc1ccccc1)C(=O)NCC1OCCN1S(=O)(=O)c1ccc([N+](=O)[O-])cc1 (stereo unspecified)	?	2.9%	-48.9%	10µM*
Cc1c(C(=O)N2CCOc3ccccc3C2)sc2ncnc(NCCCN3CCOCC3)c12	-5.9%	/	/	-9.1%
COc1ccccc1NC(=O)Cn1c(=O)oc2ccccc21	-2.1%	0.6%	0.398µM*	-15.7%
O=c1[nH]/c(=C/c2ccc3c(c2)OCO3)c(=O)[nH]/c1=C/c1ccc2c(c1)OCO2	-13.6%	/	/	-2.4%
CN(C)CC(C)(C)CNC(=O)c1cnn(-c2nccc(-c3ccc4c(c3)OCO4)n2)c1-c1ccco1	4.0%	/	/	-8.3%
CCC1CN(CCNC(=O)c2scc3c2OCCO3)Cc2cc(OC)ccc2O1 (stereo unspecified)	-1.5%	/	/	-10.5%
CNC(=O)C(=O)NCC1OCCN1S(=O)(=O)c1ccc([N+](=O)[O-])cc1 (stereo unspecified)	?	?	-10.1%	-22.1%
COc1cc2c(cc1OC)C13CCN4CC5CCOC6CC(=O)N2C1C6C5CC43 (stereo unspecified)	-21.1%	/	/	-15.0%
O=C(c1cccnc1)C1CCCN(Cc2ccc3c(c2)CN(C(=O)c2cccs2)CCO3)C1 (stereo unspecified)	-17.0%	/	/	-11.3%
CC1(C)OB(c2cnc(C#N)nc2)OC1(C)C	-5.9%	/	/	i
COc1cccc(OCCNc2cc(N3CCOCC3)ccc2[N+](=O)[O-])c1	?	-3.6%	-22.2%	-23.7%
Cc1ccc(C)c(C(=O)N2CCC(C3(c4ccccn4)NC(=O)N(CC4CCCO4)C3=O)CC2)c1 (stereo unspecified)	-13.5%	/	/	i
O=C(N/N=C/c1cn(-c2cccs2)nc1-c1ccccc1)c1ccccc1O	?	10.3%	-28.6%	12.6µM*
C#CCOCCOCCOCCNc1nc(N2CCN(C(=O)CCCCCCCCCCNC(=O)[C@H](CCCCN)n3cc(C)nn3)CC2)nc(N2CCN(C(=O)CCCCCCCCCCNC(=O)[C@@H]([C@H](C)O)n3cc(C)nn3)CC2)n1	11.2µM*	4.7%	235.3%	?
CCN(CC)CCCNC(=O)c1ccc(Cn2c(=O)[nH]c3cc(OC)c(OC)cc3c2=O)cc1	-1.6%	?	/	-20.2%
O=S(=O)(N[C@H]1C[C@@H](NS(=O)(=O)OCC(Cl)(Cl)Cl)C2CCCCC21)OCC(Cl)(Cl)Cl (stereo partly specified)	10µM*	-11.7%	?	?
C=CC1CN2CCC1C[C@H]2C(O)c1ccnc2ccc(OC)cc12 (stereo partly specified)	-7.3%[60.7 µM]	/	/	-18.2%[60.7 µM]
OC1C=C2CCN3Cc4cc5c(cc4C(C1O)C23)OCO5 (stereo unspecified)	7.08µM*	/	/	?
CCOc1ccc(C(=O)NC(=S)Nc2ccc(NC(=O)CC)cc2)cc1[N+](=O)[O-]	-11.6%	?	-10.8%	i
C(=C\c1ccc2ccccc2n1)/c1cccnc1	-28.4%	/	/	?
CCCC(=O)N1CCN(c2ccc(NC(=O)c3ccc([N+](=O)[O-])o3)cc2Cl)CC1	?	0.3%	-20.9%	10µM*
SMILES	VACV Venus inh	AmpC inh detg	AmpC no deterg	VACV mCherry inh
FC(F)(F)c1cccc(NC(=S)Nc2cccc(NC(=S)Nc3cccc(C(F)(F)F)c3)n2)c1	9.6%	-1.4%	7.94µM*	?
Cc1ccc(Cc2cnc(N3C(=N)SC(c4ccccc4)C3=O)s2)cc1 (stereo unspecified)	-2.6%	-6.4%	?	-6.7%
O=C(CCS(=O)(=O)c1ccc(Br)cc1)Nc1ccc(F)cc1F	-7.6%	-6.6%	/	-5.5%
COc1ccc(C(C[N+](=O)[O-])C2(c3ccc(OC)c(OC)c3)C(=O)c3ccccc3C2=O)cc1 (stereo unspecified)	?	-12.3%	23.6%	11.2µM*
CC(=O)c1ccc([N+](C)(C)C)cc1	-6.9%	/	/	5.8%
c1ccc(-c2nnc(SCc3nnc(-c4cccs4)o3)o2)cc1	7.08µM*	-8.4%	-22.8%	/
Cc1cccc(OCCNc2cc(N3CCN(CCO)CC3)ccc2[N+](=O)[O-])c1	?	-2.6%	135.6%	10µM*
COc1ccc(OCCNc2cc(N3CCCCC3)ccc2[N+](=O)[O-])cc1	-29.8%	-9.0%	2.4%	?
CCC(C)Sc1cc(C(F)(F)F)c(C(=O)Nc2ccc(Cl)cc2)cn1 (stereo unspecified)	?	7.8%	10µM*	-10.0%
CC1(C)S[C@@H]2[C@H](NC(=O)[C@H](N)c3ccccc3)C(=O)N2[C@H]1C(=O)O	-14.9%	44.7µM*	12.6µM*!	-1.3%
CCn1c2ccccc2c2cc(NC(=O)COC(=O)c3cccc(S(=O)(=O)NC)c3)ccc21	?	3.2%	-9.3%	?
COc1ccc(-c2ccnc(-c3ccc(OCCCF)cc3)n2)cc1	-8.9%	9.9%	?	-18.3%
Cc1c(C(=O)NCCN2CCC(c3ccccc3)CC2)cnn1-c1nccc(-c2cccs2)n1	-27.4%	/	/	?
CC1CN(c2ccc([N+](=O)[O-])c(NCCOc3ccccc3)c2)CCN1 (stereo unspecified)	11.2µM*	8.2%	7.0%	?
CCc1nnc(N/N=C\c2ccc(OC(C)=O)c(OC)c2)n1N	/	1.1%	-9.8%	/
OC1(c2cccc(C(F)(F)F)c2)CCN(c2ncnc3c2[nH]c2ccc(F)cc23)CC1	11.2µM*	16.1%	/	/
O=C(NCCc1ccccc1)C(=O)NCC(c1cccnc1)N1CCN(c2ccc(F)cc2)CC1 (stereo unspecified)	?	-6.9%	/	-28.7%
COc1cc(=O)n2c(c1C(=O)NCc1ccco1)CCN(Cc1ccc3ccccc3c1)CC2	-12.0%	/	/	i
CC1(C)S[C@@H]2[C@H](NC(=O)[C@H](N)c3ccc(O)cc3)C(=O)N2[C@H]1C(=O)O	-21.5%	35.5µM*	-22.6%	-3.5%
